Source: PubChem BioAssay (The Scripps Research Institute Molecular Screening Center)
This is a sample that favours compounds with a hit; in the whole collection about 0.9% have one here.
PPARg SRC-1 ag: PPARgamma agonists recruiting SRC-1 coactivator, primary screen, biochemical; PPARgamma-SRC-1 coactivator recruitment biochemical assay; activation, % at 8 µM; actives 0.41% (n = 200,000); in the data active = activation above about 19%
Target sequence (P37231 whole entry, looked up): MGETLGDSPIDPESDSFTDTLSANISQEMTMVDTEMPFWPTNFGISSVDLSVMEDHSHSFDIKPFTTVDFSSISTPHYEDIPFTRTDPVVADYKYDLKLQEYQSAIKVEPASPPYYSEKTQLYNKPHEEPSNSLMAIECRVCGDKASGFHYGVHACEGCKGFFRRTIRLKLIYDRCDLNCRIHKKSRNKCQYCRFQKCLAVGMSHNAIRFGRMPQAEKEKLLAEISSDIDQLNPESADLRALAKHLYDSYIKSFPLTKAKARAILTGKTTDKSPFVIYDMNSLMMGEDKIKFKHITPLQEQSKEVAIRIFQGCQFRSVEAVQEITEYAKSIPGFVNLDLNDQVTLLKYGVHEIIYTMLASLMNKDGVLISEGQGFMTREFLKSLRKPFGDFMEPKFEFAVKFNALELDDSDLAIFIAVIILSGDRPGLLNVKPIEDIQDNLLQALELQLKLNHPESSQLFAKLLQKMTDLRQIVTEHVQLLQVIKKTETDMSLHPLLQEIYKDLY
PPARg SRC2 recr: agonists of PPARg-SRC-2 recruitment, primary screen, biochemical, HTS. Peroxisome proliferator-activated receptor gamma (Homo sapiens), P37231. PPARgamma LBD-SRC-2 recruitment. activation, % at 8 µM. actives 0.34% (n = 200,000). AID 1032, 2008; in the data active = activation above about 22%
PPARg SRC-3 ag: PPARgamma agonists recruiting SRC-3 coactivator, primary screen, biochemical; Peroxisome proliferator-activated receptor gamma (Homo sapiens), P37231; biochemical PPARgamma/SRC-3 coactivator recruitment assay; activation, % at 8 µM; actives 0.26% (n = 200,000); AID 731, 2007; in the data active = activation above about 23%
SRC1 TRFRET art: TR-FRET detection interference compounds, primary screen, artefact control for PPARgamma SRC-1 recruitment agonists, biochemical, TR-FRET emission ratio | TR-FRET detection artefact counter-screen; hits give high values | TR-FRET ratio at 8 µM | actives 0.34% (n = 99,000); in the data active = TR-FRET ratio above about 2300
SRC3 TRFRET art: TR-FRET detection interference compounds, artefact control for PPARgamma SRC-3 recruitment agonists, biochemical, TR-FRET ratio | TR-FRET ratio at 8 µM | TR-FRET artefact counter-screen, PPARgamma/SRC-3 format; hits give high values | actives 0.39% (n = 99,000)
SRC2 TRFRET art: TR-FRET signal artefacts, primary screen, artefact control for PPARgamma SRC-2 agonist project, biochemical; TR-FRET artefact counter-screen; hits give high values; TR-FRET ratio at 8 µM; actives 0.4% (n = 200,000); AID 1049, 2008
Of the large screens only hits and unclear results are named; the others gave an inactive call. Rule as the data show it, unless noted: active = TR-FRET ratio above about 2000; inactive = the rest.

Cc1nc(N2CCCCC2C)c2c(C)c(C(=O)Nc3cccc(C(F)(F)F)c3)sc2n1 (stereo not drawn)	none
CCOc1ccc(N2CSC3=C(C#N)C(c4ccco4)CC(=O)N3C2)cc1 (stereo not drawn)	PPARg SRC2 recr 25 (no result: SRC1 TRFRET art, SRC3 TRFRET art)
COC(=O)c1c(NC(=O)Cc2ccccc2)sc(C)c1C	none (no result: SRC1 TRFRET art, SRC3 TRFRET art)
CCOc1cc(CNc2ccc(N3CCCC3)cc2)cc(Cl)c1OC	SRC2 TRFRET art 2050
CC(C)(C)c1ccccc1NC(=O)c1c(O)c2cccc3c2n(c1=O)CC3	SRC3 TRFRET art 2335
COc1ccc(-c2oc3c(CC=C(C)C)c(O[C@@H]4O[C@H](CO)[C@@H](O)[C@H](O)[C@H]4O)cc(O)c3c(=O)c2O[C@@H]2O[C@@H](C)[C@H](O)[C@@H](O)[C@H]2O)cc1	none
O=C(COC(=O)c1sc2cc(F)ccc2c1Cl)Nc1ncc(Cl)cc1Cl	none
O=C(COC(=O)c1cc(Br)ccc1O)Nc1cc(S(=O)(=O)N2CCCC2)ccc1Cl	SRC3 TRFRET art 2102
O=C(N/N=C/C=C\c1ccccc1[N+](=O)[O-])c1ccco1	SRC2 TRFRET art 1978
O=C(Nc1ccccc1)OCN1C(=O)c2ccccc2C1=O	none (no result: SRC1 TRFRET art, SRC3 TRFRET art)
O=C(CSc1nc2cc(Cl)ccc2s1)c1cc2ccccc2o1	SRC2 TRFRET art 2199 (no result: SRC1 TRFRET art, SRC3 TRFRET art)
CN=C1CC(SC)=C1c1ccc(C)cc1	PPARg SRC2 recr 24 (no result: SRC1 TRFRET art, SRC3 TRFRET art)
COC(=O)c1ccc(OCc2cc(=O)n3ccsc3n2)cc1	none
Cc1ccc(NC(=O)CN(C)C(=S)NC2CC2)cc1	PPARg SRC-1 ag 26
CCOc1ccc(-n2nc3c(=S)[nH]nc(C)c3c2C)cc1	SRC3 TRFRET art 2186
COc1ccc(C2=NN(C(=S)Nc3ccccc3)C(c3ccccc3)C2)cc1 (stereo not drawn)	none
COc1ccccc1N=C(C)C1=C(O)CC(c2ccccc2)CC1=O (stereo not drawn)	none
O=C(CCCCCn1c(=S)[nH]c2ccc(N3CCOCC3)cc2c1=O)NCc1ccc(Cl)cc1	SRC3 TRFRET art 2786
Cc1cc(C)c(S(=O)(=O)Nc2c(C)[nH]c(=O)[nH]c2=O)c(C)c1	none (no result: SRC1 TRFRET art, SRC3 TRFRET art)
CC/C(C)=N/NC(=O)c1[nH]c2ccc(C)cc2c1-c1ccccc1	SRC2 TRFRET art 1988
Cc1ccc(CN2C(=O)c3ccccc3C2C(=O)NCc2cccnc2)cc1 (stereo not drawn)	none (no result: SRC1 TRFRET art, SRC3 TRFRET art)
Fc1ccc(C2CC(c3cccs3)=NN2C(=S)Nc2ccccc2)cc1 (stereo not drawn)	SRC1 TRFRET art 2336
CCCCOC(=O)CCNc1n[nH]c(=O)[nH]c1=O	none
COc1ccc(NC(=O)c2c(Cl)nc3ccccn23)cc1	none
NC(=O)c1c(NC(=O)Cn2cc([N+](=O)[O-])cn2)sc2c1CCCC2	none
Cc1ccc(NC(=O)c2sc3nc(C)nc(N4CCN(c5ccccn5)CC4)c3c2C)c(C)c1	SRC1 TRFRET art 3496, SRC3 TRFRET art 2659, SRC2 TRFRET art 2163
O=c1c(/C=N/OCc2ccc(Cl)cc2Cl)c[nH]n1-c1cccc(Cl)n1	SRC2 TRFRET art 2085
C=CCn1c(Cc2cccs2)nnc1SCC(=O)c1ccc(F)cc1	PPARg SRC-1 ag 21 (no result: SRC1 TRFRET art, SRC3 TRFRET art)
O=[N+]([O-])c1ccc(COc2ccc(Br)cc2CN2CCOCC2)cc1	none
CCOC(=O)c1c(-c2ccccc2)csc1NC(=O)c1cc(S(=O)(=O)N2CCOCC2)ccc1C	SRC3 TRFRET art 2203
CCN1/C(=C/c2ccc3cc(C)ccc3[n+]2CC)Sc2cc(C)ccc21	none
C/C(=N/NS(=O)(=O)c1ccc(C)cc1)c1cccc(NC(=O)c2cccc(Cl)c2)c1	none (no result: SRC1 TRFRET art, SRC3 TRFRET art)
Cc1nc(SCC(=O)Nc2ccc3c(c2)OCCO3)c2oc3ccccc3c2n1	none (no result: SRC1 TRFRET art, SRC3 TRFRET art)
CCOC(=O)c1sc2nc(CC(=O)OC)nc(NCc3ccc(F)cc3)c2c1C	PPARg SRC2 recr 57, SRC2 TRFRET art 3064 (no result: SRC1 TRFRET art, SRC3 TRFRET art)
CCOC(=O)c1c(C)[nH]c(C)c1C(=O)CSc1nc2ccccc2c(=O)n1-c1ccc(CC)cc1	none
O=C(C1CCCN(S(=O)(=O)c2ccc(F)cc2)C1)N(Cc1cccs1)C1CC1 (stereo not drawn)	SRC1 TRFRET art 2408
CC(C)CNS(=O)(=O)c1cc(C(=O)OCC(=O)c2ccc3c(c2)OCCO3)c(Cl)cc1Cl	SRC3 TRFRET art 2107
